Experimental data from PubChem BioAssay (NCATS).
Records with an inconclusive call do not appear. Unmarked numbers belong to inactive results. Activity calls are given as the source filed them. Calls follow the shape of the dose curve; as a rule, active = well fitted inhibition curve with a large enough effect; inconclusive = small, poorly fitted or top-dose-only effect; inactive = flat fitted curve, though single readings scatter.

The compounds below were run on ATS189 (assay: qHTS profiling for inhibitors of Plasmodium falciparum proliferation (AID 504749; also: nearly all actives have a fitted effect of over 60% in size;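 as to activity, negative = inhibition: 0% = DMSO vehicle and full inhibition = artemisinin control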)). Conditions: P. falciparum in erythrocytes, SYBR Green DNA, 72 h; series mostly up to 28.7 µM; activity, negative = inhibition: at the top concentration.
Method in brief: (§1)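 Readout was DNA-dye fluorescence from lysed cultures, ex 485/em 535 nm. Parasitized red cells had grown 72 h with compound; data scaled between 0.29 uM artemisinin and DMSO wells and corrected using vehicle-only plates.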
Potency is read from the fitted curve at half-maximal effect.

SMILES	activity, negative = inhibition	Potency
CC[N+](CC)(CC)CC	9.25%	
CC1OC(C)OC(C)O1 (stereo unspecified)		inactive
Oc1cccc2cccnc12	-1.47%	
Cc1ccc(-c2nc3ccc(C)cn3c2CC(=O)N(C)C)cc1	7.67%	
CCOP(=S)(OCC)Oc1cc(C)nc(C(C)C)n1	12%	
O=C(O)c1ccc2[nH]cc(CCCCN3CC=C(c4ccccc4)CC3)c2c1	2.65%	
NCC(O)c1ccc(O)cc1 (stereo unspecified)	1.03%	
CN1C(=S)CN=C(c2ccccc2)c2cc(Cl)ccc21	7.43%	

Each compound was assayed on ATS95 in the same assay as above. Conditions: P. falciparum in erythrocytes, SYBR Green DNA, 72 h; series mostly up to 28.7 µM; activity, negative = inhibition: at the top concentration.
Method in brief: as §1

SMILES	activity, negative = inhibition	Potency
CC1NCCOC1c1ccccc1 (stereo unspecified)	-5.27%	
CCCC(C)(COC(N)=O)COC(=O)NC(C)C (stereo unspecified)	1.36%	
N#CC(C#N)=Cc1ccc(O)c(O)c1	-12.8%	
Nc1ccncc1	4.13%	
CC(=O)[C@H]1CC[C@H]2[C@@H]3CC[C@H]4C[C@H](O)CC[C@]4(C)[C@H]3C(=O)C[C@]12C	2.07%	
CCC(C(N)=O)N1CCCC1=O (stereo unspecified)	-2.09%	
CN(C)CCc1ccc(O)cc1	-0.446%	
NCC(CC(=O)O)c1ccc(Cl)cc1 (stereo unspecified)	11.9%	
C=C1CC[C@@]2(O)[C@H]3Cc4ccc(O)c5c4[C@@]2(CCN3CC2CC2)[C@H]1O5	-20.9%	
NP(N)(=O)NC(=O)c1ccc(F)cc1	-16.9%	
CC[N+]1(C)CCCC(OC(=O)C(O)(c2ccccc2)c2ccccc2)C1 (stereo unspecified)	4.08%	
CC(=O)Nc1cc([As](=O)(O)O)ccc1O	2.9%	
CC(C)CC(N(C)C)C1(c2ccc(Cl)cc2)CCC1 (stereo unspecified)	9.16%	
CCC(COC(=O)c1cc(OC)c(OC)c(OC)c1)(c1ccccc1)N(C)C (stereo unspecified)	-16.6%	
NN=C(N)N	5.53%	
CC(=O)[C@H]1CC[C@H]2[C@@H]3CC[C@H]4C[C@](C)(O)CC[C@]4(C)[C@H]3CC[C@]12C	11.9%	
CCOC(=O)C1(c2ccccc2)CCN(CCC(C#N)(c2ccccc2)c2ccccc2)CC1		3.55 µM (active)
Oc1cc(Cl)ccc1Oc1ccc(Cl)cc1Cl		10 µM (active)
C=C(C)[C@H]1Cc2c(ccc3c2O[C@@H]2COc4cc(OC)c(OC)cc4[C@@H]2C3=O)O1	-15.6%	
Clc1ccc(COC(Cn2ccnc2)c2ccc(Cl)cc2Cl)cc1 (stereo unspecified)		3.98 µM (active)
CC[N+](CC)(CC)CC	3.7%	
CC1OC(C)OC(C)O1 (stereo unspecified)		inactive
Oc1cccc2cccnc12	3.9%	
Cc1ccc(-c2nc3ccc(C)cn3c2CC(=O)N(C)C)cc1	3.85%	
CCOP(=S)(OCC)Oc1cc(C)nc(C(C)C)n1	1.54%	
O=C(O)c1ccc2[nH]cc(CCCCN3CC=C(c4ccccc4)CC3)c2c1	-3.3%	
NCC(O)c1ccc(O)cc1 (stereo unspecified)	3.14%	
CN1C(=S)CN=C(c2ccccc2)c2cc(Cl)ccc21	-7.63%	
